About 83,000 compounds went through this panel and 20% of them were active in at least one assay; those are over-represented in the sample as a whole.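 Activity criterion: percent growth below 10, measured after cells in 96-well plates were exposed to a single compound concentration for 48 hours.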 Active and inactive are the calls of the source.
Columns and labels:
Test in all cases: NCI-60 one-dose screen, 48 h (100 = growth as untreated, 0 = no growth, -100 = all killed)
SR leukemia = conditions: 10 µM unless noted
RPMI-8226 leukemia = conditions: 10 µM unless noted
OVCAR-8 ovarian = conditions: 10 µM unless noted
OVCAR-5 ovarian = conditions: 10 µM unless noted
OVCAR-4 ovarian = conditions: 10 µM unless noted
SK-OV-3 ovarian = conditions: 10 µM unless noted
OVCAR-3 ovarian = conditions: 10 µM unless noted
HS 578T breast = conditions: 10 µM unless noted
NCI/ADR-RES ovarian = conditions: 10 µM unless noted
T-47D breast = conditions: 10 µM unless noted
BT-549 breast = conditions: 10 µM unless noted
MDA-MB-435 melanoma = conditions: 10 µM unless noted
SW-620 colon = conditions: 10 µM unless noted
MCF7 breast = conditions: 10 µM
HCT-116 colon = conditions: 10 µM unless noted
HCC-2998 colon = conditions: 10 µM unless noted
KM12 colon = conditions: 10 µM unless noted
IGROV1 ovarian = conditions: 10 µM unless noted

CC1OC2CC(=O)OC2C2=C1C(=O)c1c(O)cccc1C2=O (stereo not drawn)
growth (SR leukemia): -30% (active) | growth (RPMI-8226 leukemia): -9.64% (active) | growth (OVCAR-8 ovarian): -14.7% (active) | growth (OVCAR-5 ovarian): -75.2% (active) | growth (OVCAR-4 ovarian): -98.5% (active) | growth (SK-OV-3 ovarian): 21% (inactive) | growth (OVCAR-3 ovarian): -97.9% (active) | growth (HS 578T breast): 5.97% (active) | growth (NCI/ADR-RES ovarian): -6.77% (active) | growth (T-47D breast): -30.1% (active) | growth (BT-549 breast): -98.5% (active) | growth (MDA-MB-435 melanoma): -68% (active) | growth (SW-620 colon): -76.4% (active) | growth (MCF7 breast): -45.2% (active) | growth (HCT-116 colon): -97.8% (active) | growth (HCC-2998 colon): -97.4% (active) | growth (KM12 colon): 24.7% (inactive)

O=C1C=CC(=O)N1C1c2ccccc2-c2ccccc21
growth (SR leukemia): -26.9% (active) | growth (RPMI-8226 leukemia): 90.7% (inactive) | growth (OVCAR-8 ovarian): 99.8% (inactive) | growth (OVCAR-5 ovarian): 109% (inactive) | growth (OVCAR-4 ovarian): 110% (inactive) | growth (SK-OV-3 ovarian): 96.5% (inactive) | growth (IGROV1 ovarian): 99.4% (inactive) | growth (NCI/ADR-RES ovarian): 100% (inactive) | growth (T-47D breast): 73.6% (inactive) | growth (MDA-MB-435 melanoma): 110% (inactive) | growth (SW-620 colon): 14.7% (inactive) | growth (MCF7 breast): 85.8% (inactive) | growth (HCT-116 colon): 97.9% (inactive) | growth (HCC-2998 colon): 114% (inactive) | growth (KM12 colon): 107% (inactive)

O=C1NC(=O)/C(=C/C=C/c2ccccc2)S1
growth (RPMI-8226 leukemia): 38.8% (inactive) | growth (OVCAR-8 ovarian): 43.1% (inactive) | growth (OVCAR-5 ovarian): 92.5% (inactive) | growth (OVCAR-4 ovarian): 70.1% (inactive) | growth (SK-OV-3 ovarian): 74.7% (inactive) | growth (IGROV1 ovarian): -6.36% (active) | growth (NCI/ADR-RES ovarian): 42.9% (inactive) | growth (T-47D breast): 60.7% (inactive) | growth (MDA-MB-435 melanoma): 49.6% (inactive) | growth (SW-620 colon): 61.4% (inactive) | growth (MCF7 breast): 19.1% (inactive) | growth (HCT-116 colon): 31.7% (inactive) | growth (HCC-2998 colon): 13.2% (inactive) | growth (KM12 colon): 38% (inactive)

Nc1ccc(SSc2ccc(N)cc2)cc1
growth (SR leukemia): 104% (inactive) | growth (RPMI-8226 leukemia): 102% (inactive) | growth (OVCAR-8 ovarian): 88% (inactive) | growth (OVCAR-5 ovarian): 101% (inactive) | growth (SK-OV-3 ovarian): 114% (inactive) | growth (IGROV1 ovarian): 108% (inactive) | growth (OVCAR-3 ovarian): 114% (inactive) | growth (HS 578T breast): 109% (inactive) | growth (NCI/ADR-RES ovarian): 97.5% (inactive) | growth (T-47D breast): 88.7% (inactive) | growth (BT-549 breast): 66.6% (inactive) | growth (MDA-MB-435 melanoma): 93.4% (inactive) | growth (SW-620 colon): 95.1% (inactive) | growth (MCF7 breast): 96.5% (inactive) | growth (HCT-116 colon): 95.1% (inactive) | growth (HCC-2998 colon): 94.8% (inactive) | growth (KM12 colon): 86.1% (inactive)

Cn1c2c(c3ccccc31)CCN1C[C@@H]3CCCC[C@H]3C[C@@H]21
growth (SR leukemia): 14.1% (inactive) | growth (RPMI-8226 leukemia): 16.7% (inactive) | growth (OVCAR-8 ovarian): 20.2% (inactive) | growth (OVCAR-5 ovarian): 25% (inactive) | growth (OVCAR-4 ovarian): 40.9% (inactive) | growth (SK-OV-3 ovarian): 9.15% (active) | growth (OVCAR-3 ovarian): -74.3% (active) | growth (HS 578T breast): -16.9% (active) | growth (NCI/ADR-RES ovarian): -36.1% (active) | growth (T-47D breast): 32.9% (inactive) | growth (BT-549 breast): 22.5% (inactive) | growth (MDA-MB-435 melanoma): -53.4% (active) | growth (SW-620 colon): 13.5% (inactive) | growth (MCF7 breast): 13.9% (inactive) | growth (HCC-2998 colon): -4.34% (active) | growth (KM12 colon): -32.3% (active)

Cc1ccnc2c1ccc1c(C)ccnc12
growth (SR leukemia): 4.34% (active) | growth (RPMI-8226 leukemia): 17.4% (inactive) | growth (OVCAR-8 ovarian): 12.1% (inactive) | growth (OVCAR-5 ovarian): 48.8% (inactive) | growth (OVCAR-4 ovarian): 24.1% (inactive) | growth (SK-OV-3 ovarian): 3.59% (active) | growth (IGROV1 ovarian): 23.8% (inactive) | growth (NCI/ADR-RES ovarian): 1.41% (active) | growth (T-47D breast): 6.3% (active) | growth (BT-549 breast): 23.2% (inactive) | growth (MDA-MB-435 melanoma): 32% (inactive) | growth (SW-620 colon): 30.2% (inactive) | growth (MCF7 breast): 13.9% (inactive) | growth (HCT-116 colon): 13.7% (inactive) | growth (HCC-2998 colon): 51.3% (inactive) | growth (KM12 colon): 24.2% (inactive)

CCCCCCCCCCCCCCCC[N+](C)(CCO)Cc1cnc[nH]1 (stereo not drawn)
growth (RPMI-8226 leukemia): -58.3% (active) | growth (OVCAR-8 ovarian): -4.26% (active) | growth (OVCAR-5 ovarian): -13.7% (active) | growth (OVCAR-4 ovarian): -1.06% (active) | growth (SK-OV-3 ovarian): -21% (active) | growth (IGROV1 ovarian): -54.5% (active) | growth (OVCAR-3 ovarian): -36.9% (active) | growth (HS 578T breast): -19.4% (active) | growth (NCI/ADR-RES ovarian): 94.5% (inactive) | growth (T-47D breast): 16.5% (inactive) | growth (MDA-MB-435 melanoma): -43.8% (active) | growth (SW-620 colon): -27% (active) | growth (MCF7 breast): -18.4% (active) | growth (HCT-116 colon): -51% (active) | growth (HCC-2998 colon): -70.5% (active) | growth (KM12 colon): -97.7% (active)

CCOc1ccc(-c2nc3ccc(-c4nc5ccc(N6CCN(C)CC6)cc5[nH]4)cc3[nH]2)cc1
growth (RPMI-8226 leukemia): -4.63% (active) | growth (OVCAR-8 ovarian): -38.2% (active) | growth (OVCAR-5 ovarian): -45.8% (active) | growth (OVCAR-4 ovarian): -65.1% (active) | growth (SK-OV-3 ovarian): -93.7% (active) | growth (IGROV1 ovarian): -82.9% (active) | growth (OVCAR-3 ovarian): -100% (active) | growth (HS 578T breast): -58.3% (active) | growth (NCI/ADR-RES ovarian): 61% (inactive) | growth (T-47D breast): -69.4% (active) | growth (BT-549 breast): -96.6% (active) | growth (MDA-MB-435 melanoma): -96% (active) | growth (SW-620 colon): -85.5% (active) | growth (MCF7 breast): -90.3% (active) | growth (HCT-116 colon): -77.6% (active) | growth (HCC-2998 colon): -95.3% (active) | growth (KM12 colon): -100% (active)

CN(C)c1ccc(C(=C2C=CC(=[N+](C)C)C=C2)c2ccc(N(C)C)cc2)cc1 (tested in a mixture with another compound)
growth (RPMI-8226 leukemia): -52.6% (active) | growth (OVCAR-8 ovarian): -23.2% (active) | growth (OVCAR-5 ovarian): -66.9% (active) | growth (OVCAR-4 ovarian): -40.1% (active) | growth (SK-OV-3 ovarian): -81.1% (active) | growth (IGROV1 ovarian): -63.8% (active) | growth (OVCAR-3 ovarian): -93.5% (active) | growth (HS 578T breast): -1.97% (active) | growth (NCI/ADR-RES ovarian): -4.74% (active) | growth (T-47D breast): -92.4% (active) | growth (SW-620 colon): -72.3% (active) | growth (MCF7 breast): -92.3% (active) | growth (HCT-116 colon): -76% (active) | growth (HCC-2998 colon): -80.3% (active) | growth (KM12 colon): -95.3% (active)

— PubChem BioAssay (NCI)
